The results in this text go back to PubChem BioAssay (NCATS).

The structures appear in SMILES notation. Results filed as inconclusive are left out. Entries that show only a call come without a potency. Calls of active or inactive are those of the source. Calls follow the shape of the dose curve; as a rule, active = well fitted curve in the direction sought with a large enough effect; inconclusive = small, poorly fitted or top-dose-only effect, or another doubt; inactive = no such curve, though single readings can be large; an effect the other way counts as inactive or inconclusive.

Experiment [1] has as its target Calcium and integrin-binding protein 1 (Homo sapiens) (UniProt Q99828). As to the kind of experiment: Confirmatory qHTS for Identification of Calcium Integrin Binding Protein 1 (CIB1) Competitor (AID 1508617). Also: potency is read from the fitted curve at half-maximal effect; nearly all actives have a fitted effect of over 65% in size. Particulars: CIB1 binding competition assay, biochemical qHTS; series mostly up to 114 µM. The essentials:
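Binding competition between test compounds and fluorescent alphaIIb peptide for 1 uM CIB1-GST is monitored by FP at 480/540 nm. Final compound range is up to 114 uM; unlabeled peptide serves as reference competitor.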

A short description of experiment [2]: Primary qHTS for small molecule stabilizers of the endoplasmic reticulum resident proteome: Secreted ER Calcium Modulated Protein (SERCaMP) assay (AID 1508630). Particulars: SH-SY5Y GLuc-SERCaMP (Gaussia luciferase released on ER calcium loss) secretion, thapsigargin, luminescence; series mostly up to 38.4 µM. The essentials: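 GLuc-SERCaMP-expressing SH-SY5Y cells, pretreated 16 h with compound, are challenged with thapsigargin to empty ER calcium stores; after 4 h, coelenterazine is added directly to the medium and luminescence is imaged.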

The target of experiment [3] is N-terminal Xaa-Pro-Lys N-methyltransferase 1 (Homo sapiens) (UniProt Q9BV86). As to the kind of experiment: Confirmatory qHTS for Inhibitors of N-terminal methyltransferase 1 (NTMT1): MTaseGlo Assay (AID 1645874). Also: potency is read from the fitted curve at half-maximal effect; nearly all actives have a fitted effect of over 65% in size. The conditions noted are these: NTMT1 enzyme, MTase-Glo SAH luminescence. The essentials:
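Compounds are incubated with 125 nM NTMT1 and 100 uM SAM for 15 min before the SPKRIA peptide (1 uM) starts a 30 min room-temperature methylation. SAH is measured by coupled luciferase luminescence and curves fitted to a Hill equation.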

Experiment [4] is described as follows: Primary qHTS for inhibitors of nuclear receptor binding SET domain protein 2 (NSD2) in an isogenic RCH-ACV NSD2 p.E1099K mutant (9B) (AID 1645876). Also: potency is read from the fitted curve at half-maximal effect; nearly all actives have a fitted effect of over 70% in size. Particulars: RCH-ACV NSD2 E1099K (9B) viability, CellTiter-Glo, 72 h; series mostly up to 44.9 µM.
The nature of experiment [5]: Primary qHTS for inhibitors of nuclear receptor binding SET domain protein 2 (NSD2) in an RCH-ACV wild type WT cells (2C) (AID 1645877). Also: potency is read from the fitted curve at half-maximal effect; nearly all actives have a fitted effect of over 70% in size. The conditions noted are these: RCH-ACV (leukaemia line) NSD2 WT (2C) viability, CellTiter-Glo, 72 h; series mostly up to 44.9 µM.
Experiment [6] addresses Calcium and integrin-binding protein 1 (Homo sapiens) (UniProt Q99828). As to the kind of experiment: Primary qHTS for Identification of Calcium Integrin Binding Protein 1 (CIB1) Competitor (AID 1508620). Also: top concentration of the series differs between compounds. The conditions noted are these: CIB1-GST / FITC-alphaIIb peptide fluorescence polarization; series mostly up to 57.7 µM. The essentials: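 Fluorescence polarization competition: GST-tagged CIB1 (1 uM final) preincubated with compound 15 min at room temperature, then FITC-labelled alphaIIb peptide (100 nM final) added. After 15 min at room temperature, polarization read at Ex 480/Em 540.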

The nature of experiment [7]: Validation qHTS assay for inhibitors of Activation Induced Cytidine Deaminase (AID): UDG Counterscreen signal (AID 1347427). Particulars: biochemical UDG counterscreen, fluorescence signal; series mostly up to 115 µM. The essentials: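 Counterscreen read of UDG activity (2 U/mL, 4/3x) in the FRET deamination format with AID (1 uM, 4/3x), DJC20/DJC23 substrates (250 nM, 4x), 4 h at room temperature. NaOH stop, fluorescence at 560 ex/665 em.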

Experiment [8] concerns the target Single-stranded DNA cytosine deaminase (Homo sapiens) (UniProt Q9GZX7). Nature of the experiment: Validation qHTS assay for inhibitors of Activation Induced Cytidine Deaminase (AID): AID signal (AID 1347429). Particulars: Recombinant AID, FRET ssDNA deamination with UDG, fluorescence; series mostly up to 115 µM. The essentials: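 In this coupled qHTS, AID deaminates a FRET-labelled ssDNA substrate in the presence of UDG over 4 hr at room temperature. Compounds span up to 114 uM final.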

Experiment [9] is described as follows: Primary qHTS for inhibitors of La Crosse Virus (LACV) - induced cell death in SH-SY5Y cells (AID 1508616).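 Also: top concentration of the series differs between compounds; higher means more rescue of cells from virus-induced death.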 Particulars: SH-SY5Y LACV cytopathicity rescue, ATP luminescence, 6 d; series mostly up to 4.29 µM. The essentials: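 Readout was luminescence from ATPLite 1step added after a 6-day LACV infection (0.01 MOI) of SH-SY5Y cells that had received pin-transferred compound 24 hr after seeding.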

The nature of experiment [10]: qHTS to identify inhibitors of the type 1 interferon - major histocompatibility complex class I in skeletal muscle: primary screen against the NCATS Mechanism Interrogation Plate v5.0 (MIPE) Libary (AID 1347411). Also: nearly all actives have a fitted effect of over 65% in size. Also: potency is read from the fitted curve at half-maximal effect. Particulars: iHSKM cells + IFN-b, HiBiT-tagged MHC-I luminescence, 24 h; series mostly up to 45.8 µM. The essentials: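 Cells were genome-edited human myoblasts carrying a HiBit tag on endogenous HLA-B. They were treated with IFN-beta (4.0 ng/ml) and titrated compounds (top 46 uM) for 24 hrs before lytic HiBiT detection.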

Chain of Calcium and integrin-binding protein 1 (Homo sapiens) (Q99828 whole entry, looked up): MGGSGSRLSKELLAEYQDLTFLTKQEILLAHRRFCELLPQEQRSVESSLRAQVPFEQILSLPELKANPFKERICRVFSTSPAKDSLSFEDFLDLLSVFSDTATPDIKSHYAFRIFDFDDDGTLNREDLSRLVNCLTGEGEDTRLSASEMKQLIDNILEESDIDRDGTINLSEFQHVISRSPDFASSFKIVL
Chain of Single-stranded DNA cytosine deaminase (Homo sapiens) (Q9GZX7 whole entry, looked up): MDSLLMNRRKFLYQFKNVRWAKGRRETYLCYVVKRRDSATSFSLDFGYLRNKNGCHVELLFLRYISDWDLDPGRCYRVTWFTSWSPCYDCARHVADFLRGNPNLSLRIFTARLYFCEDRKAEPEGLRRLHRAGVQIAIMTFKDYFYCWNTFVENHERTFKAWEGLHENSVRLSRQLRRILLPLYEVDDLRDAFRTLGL
Chain of N-terminal Xaa-Pro-Lys N-methyltransferase 1 (Homo sapiens) (Q9BV86 whole entry, looked up): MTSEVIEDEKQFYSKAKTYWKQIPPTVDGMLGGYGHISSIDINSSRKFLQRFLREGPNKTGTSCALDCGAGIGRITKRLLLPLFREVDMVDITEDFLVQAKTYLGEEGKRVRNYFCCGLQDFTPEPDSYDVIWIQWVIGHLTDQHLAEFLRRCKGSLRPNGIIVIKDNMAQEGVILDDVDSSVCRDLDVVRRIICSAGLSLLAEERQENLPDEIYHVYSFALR

Consider `CN1CCCN(C(=O)c2cccc(-c3ccc(C=C4C(=O)Nc5ccc(Cl)cc54)o3)c2)CC1`, for which the Potency was 35.5 µM (active) in experiment [1], 9.16 µM (active) in experiment [3], 206 nM (active) in [4] and 184 nM (active) in experiment [5]. The outcome in [2] was inactive.

Take `N#CC(=Cc1ccc(O)c(O)c1)C(=O)NCc1ccccc1`: in experiment [6], the Potency entry is “inactive”.

For `O=c1[nH]c(=O)n([C@H]2C[C@@H](O)[C@@H](CO)O2)cc1C=CBr`, the call in [7], in [8], in [9] and in [2] was inactive. Besides, the Potency result in [6] was “inactive”.

Take `COc1cccc2c1C(=O)c1c(O)c3c(c(O)c1C2=O)C[C@@](O)(C(=O)CO)C[C@@H]3O[C@H]1C[C@H](N)[C@@H](O)[C@H](C)O1`: the Potency was 829 nM (active) in experiment [10], 66.1 nM (active) in experiment [4] and 46.8 nM (active) in experiment [5]. Besides, the result in experiment [2] was inactive.

With `NS(=O)(=O)OC[C@@H]1C[C@@H](n2ccc3c(N[C@H]4CCc5ccccc54)ncnc32)C[C@H]1O`, the Potency result in experiment [6] is “inactive”.

In the case of `COc1cc(OC)c(C=CS(=O)(=O)Cc2ccc(OC)c(NCC(=O)O)c2)c(OC)c1`, the Potency entry in experiment [6] is “inactive”.

Turning to `C[C@]12C=CC(=O)N[C@@H]1CC[C@H]1[C@H]3CC[C@@H](C(=O)Nc4cc(C(F)(F)F)ccc4C(F)(F)F)[C@@]3(C)CC[C@@H]12`, the Potency result in [6] was “inactive”. The outcome in experiment [2] was inactive.

As for `COc1ccnc2[nH]cc(C(=O)C(=O)N3CCN(C(=O)c4ccccc4)C[C@@H]3C)c12`, in experiment [6], the Potency result is “inactive”.

Regarding `CN[C@H](CC(C)C)C(=O)N[C@H]1C(=O)N[C@@H](CC(N)=O)C(=O)N[C@@H]2C(=O)N[C@H]3C(=O)N[C@H](C(=O)N[C@H](C(=O)O)c4cc(O)cc(O)c4-c4cc3ccc4O)[C@H](O)c3ccc(c(Cl)c3)Oc3cc2cc(c3O[C@@H]2O[C@H](CO)[C@@H](O)[C@H](O)[C@@H]2O[C@H]2C[C@](C)(N)[C@H](O)[C@H](C)O2)Oc2ccc(cc2Cl)[C@H]1O`, the outcome in [7], in experiment [8] and in experiment [9] was inactive. Also, in experiment [6], the Potency entry is “inactive”.

On to `CC(=O)ON=C1C(c2c(O)[nH]c3cc(Br)ccc23)=Nc2ccccc21`, for which the Potency result in experiment [6] is “inactive”.

With `CC1(C)[C@H](O[C@H]2O[C@H](C(=O)O)[C@@H](O)[C@H](O)[C@H]2O[C@@H]2O[C@H](C(=O)O)[C@@H](O)[C@H](O)[C@H]2O)CC[C@@]2(C)[C@H]1CC[C@]1(C)[C@H]2C(=O)C=C2[C@H]3C[C@@](C)(C(=O)O)CC[C@]3(C)CC[C@]21C`, the Potency result in experiment [6] was “inactive”.

As to `C[N+]1(C)[C@@H]2C[C@@H](OC(=O)C(O)(c3cccs3)c3cccs3)C[C@H]1[C@@H]1O[C@@H]12`, in experiment [6], the Potency entry is “inactive”.

As to `C=CC(=O)Nc1cccc(Nc2nc(NC3CCC(N(C)C)CC3)nc3c2ncn3C(C)C)c1` (stereo not given), the Potency entry in experiment [6] was “inactive”.

Consider `Cc1cnn(C)c1C(=O)Nc1cc(Nc2ccc3c(C=Cc4ccccn4)n[nH]c3c2)ccc1F`, for which the Potency entry in experiment [6] was “inactive”.

For `Cn1cc(C2=C(c3c4n(c5ccccc35)CCC(CN)C4)C(=O)NC2=O)c2ccccc21` (stereo not given), the Potency entry in experiment [6] was “inactive”.

Turning to `O=C(O)C=Cc1ccc(Cn2ccnc2)cc1`, the Potency result in experiment [6] was “inactive”.

Consider `Nc1cccc2c1C(=O)N(C1CCC(=O)NC1=O)C2=O` (stereo not given), for which the Potency result in [10] is “inactive”. The result in experiment [2] was inactive.

For the compound `OCCN1C[C@H](O)[C@@H](O)[C@H](O)[C@@H]1CO`, the Potency result in experiment [6] was “inactive”.

As for `COC1=C(OC)C(=O)C(CC=C(C)CCC=C(C)CCC=C(C)CCC=C(C)CCC=C(C)CCC=C(C)CCC=C(C)CCC=C(C)CCC=C(C)CCC=C(C)C)=C(C)C1=O`, in [6], the Potency entry was “inactive”.
